Compounds with a hit are over-represented: about 8% of the library has one in this group of screens.
Lassa entry inh: inhibitors of Lassa virus binding or cell entry. Lassa virus pseudotype entry inhibition, cell reporter. hit rate 1.2% among 300,000. Potency, µM (series often up to 37.9 µM), for the others: top-dose activity change, negative = inhibition, actives largely listed as inhibitors; calls by dose curve; tested in HEK293 cells; further: potency means the concentration at half of the fitted maximal effect; on the % scale 0 is the no-effect control and ±100 the full control effect; nearly all actives have a fitted effect of over 50% in size
FMDV inh: foot and mouth disease virus antiviral activity; FMDV antiviral cell-based qHTS; Potency, µM (highest dose often 57.9 µM), without a hit: top-dose activity change, negative = inhibition, most hits filed as inhibitors; hit rate 1.2% among 410,000; AID 1159524; calls by dose curve; tested in HEK293T cells; further: read-out not given here; potency means the concentration at half of the fitted maximal effect; on the % scale 0 is the no-effect control and ±100 the full control effect; nearly all actives have a fitted effect of over 45% in size
HCV inh: inhibitors of hepatitis C virus infection. Huh7.5.1 HCVcc-Cre infection, luciferase reporter, 44 h. Potency, µM (highest dose often 41.8 µM), for the others: at the highest dose activity change, negative = inhibition, usual class: inhibitors. hit rate 3.4% among 340,000. AID 651820; active means well fitted inhibition curve with a large enough effect; inconclusive means small, poorly fitted or top-dose-only effect, or another doubt; inactive means no such curve, though single readings can be large or run the other way; further: potency means the concentration at half of the fitted maximal effect; on the % scale 0 is the no-effect control and ±100 the full control effect
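Compounds are dispensed onto cells plated 4 h earlier at 1,000 per well, with HCVcc-Cre virus (about 0.5 moi) added next. Following 44 h of culture, luminescent signal is measured for 15 sec after 15 min with substrate at room temperature.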
Marburg entry inh: Marburg virus entry inhibition | hit rate 1.8% among 300,000 | Potency, µM (titrated, usually from 37.8 µM), without a hit: at the top dose activity change, negative = inhibition, actives largely listed as inhibitors | Marburg virus pseudotyped entry inhibition, cell reporter; calls by dose curve; tested in HEK293 cells; further: potency means the concentration at half of the fitted maximal effect; on the % scale 0 is the no-effect control and ±100 the full control effect
HCMV antiviral: human cytomegalovirus inhibition; HFF cells, HCMV-luciferase reporter, 72 h; active compounds read low; hit rate 4.5% among 410,000; activity change, negative = inhibition, % at 57.5 µM; AID 1259415; in the data active means activity change below about -60%; inconclusive means no clear call, values can overlap the other calls; inactive means above about -39%; further: on the % scale 0 is the no-effect control and ±100 the full control effect
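HFF cells seeded 16 h at 37C, treated with compounds, infected with luciferase-reporter HCMV at MOI 1 PFU/cell; luciferase read at 72 h post infection, normalized to buffer-only and Salinomycin controls.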
SARS PLP yeast: inhibitors of SARS-CoV papain-like protease in yeast. S. cerevisiae expressing SARS-CoV PLpro, growth rescue. Potency, µM (series often up to 32.9 µM), for inactives: at the highest dose activity, positive = growth rescue, actives largely listed as activators. hit rate 0.19% among 330,000; calls by dose curve; further: potency means the concentration at half of the fitted maximal effect; 0% is about no effect; nearly all actives have a fitted effect of over 55% in size
* = called active by the depositor; [ ] = remark or other dose.

COc1cccc(CNC(=O)c2ccc(CSc3nc4ccncc4n3Cc3cccc(C)c3)cc2)c1 was read as FMDV inh -14.3%, Marburg entry inh inconclusive and HCMV antiviral -22.8.
Cc1cc(O)c(-c2cc(C(=O)NCCc3ccc(S(N)(=O)=O)cc3)[nH]n2)cc1C was read as Lassa entry inh -1.8%, FMDV inh -28.2%, HCV inh inconclusive, Marburg entry inh inconclusive, HCMV antiviral inconclusive and SARS PLP yeast 1.1%.
Cc1ccc(C)c(-c2csc(N/N=C/c3ccco3)n2)c1 was read as Lassa entry inh 2µM*, FMDV inh -9.3%, HCV inh 12.6µM*, Marburg entry inh 5.01µM*, HCMV antiviral inconclusive and SARS PLP yeast -2.2%.
Cc1nn(Cc2ccccc2Cl)c(C)c1NC(=O)c1nc2ncccn2n1 was read as Lassa entry inh -1.4%, FMDV inh -13.7%, HCV inh 15.8%, Marburg entry inh 4.5%, HCMV antiviral -62.7* and SARS PLP yeast 10.2%.
Screening O=C(c1ccc(CSc2ccc(Cl)cc2)cc1)N1CCCC1 returned FMDV inh 11.5%, HCV inh inconclusive, HCMV antiviral -62.5* and SARS PLP yeast -1.1%.
O=C(Nc1ccc2oc(-c3cccnc3)nc2c1)c1ccc(-c2cccc(OC(F)(F)F)c2)o1 was read as Lassa entry inh 15.2%[46.1 µM], FMDV inh inconclusive and HCMV antiviral -82.0*.
O=C(CSc1ccccc1)N1CCN(c2ccccn2)CC1 was read as Lassa entry inh -1.9%, FMDV inh 19.5%, HCV inh -12.3%, Marburg entry inh 7.2%[46.1 µM], HCMV antiviral -11.8 and SARS PLP yeast -1.0%.
`Cc1ccc(S(=O)(=O)C2(C(=O)Nc3nccs3)CC2)cc1` gave FMDV inh -22.2%, HCV inh -4.5%, HCMV antiviral -78.9* and SARS PLP yeast 1.1%.
`O=S(=O)(c1ccc(NC(=S)N2CCN(c3ccc(O)cc3)CC2)cc1)N1CCOCC1` gave Lassa entry inh -15.1%, FMDV inh -21.8%, HCV inh inconclusive, Marburg entry inh -5.4%[46.1 µM], HCMV antiviral -63.4* and SARS PLP yeast 0.0%.
CCC1Oc2ccc(C)cc2N(CC(=O)NCCc2ccccc2)C1=O (stereo not given) was read as Lassa entry inh inconclusive, FMDV inh -5.8% and HCMV antiviral -35.2.
COc1cc(/C=C/[N+](=O)[O-])ccc1O was read as Lassa entry inh -20.1%, FMDV inh inconclusive, HCV inh 8.5%, Marburg entry inh -22.1%, HCMV antiviral -103.8* and SARS PLP yeast -78.8%.
For Cc1ccc(/C=C/c2onc(C)c2S(=O)(=O)N2CCC(C(=O)N3CC(C)Oc4ccccc43)CC2)cc1 (stereo not given) the results were Lassa entry inh -0.3%[46.1 µM], FMDV inh -29.8% and HCMV antiviral -13.7.
For CN(C)S(=O)(=O)c1ccc2c(c1)C(=NO)c1cc(S(=O)(=O)N(C)C)ccc1-2 the results were Lassa entry inh -0.3%, FMDV inh 2.6%, HCV inh -20.6%, Marburg entry inh -1.6%[46.1 µM], HCMV antiviral -64.4* and SARS PLP yeast 0.8%.
Screening O[C@H]1C[C@H](c2ccccc2)N(CC2CCCCC2)C[C@H]1n1cc(-c2ccc(F)cc2)nn1 returned Lassa entry inh -34.9%[46.1 µM].
Screening O=C(NCCN1CCOCC1)c1ccncc1 returned Lassa entry inh inconclusive, FMDV inh -11.8%, HCV inh 17.7%, Marburg entry inh -2.7%, HCMV antiviral 17.8 and SARS PLP yeast 1.6%.
C/C=C(/C)C(=O)OC1c2c(ccc3ccc(=O)oc23)OC(C)(C)C1OC(=O)/C(C)=C\C (stereo not given) was read as FMDV inh 28.2µM*, HCV inh -49.1%, HCMV antiviral -22.8 and SARS PLP yeast 0.7%.
`Cc1ccccc1OCC(=O)N1N=C(C(F)(F)F)CC1(O)C(C)(C)C` (stereo not given) gave Lassa entry inh -0.4%, FMDV inh -20.9%, HCV inh -4.5%, Marburg entry inh 10.2%, HCMV antiviral 1.7 and SARS PLP yeast -10.8%.
COc1ccc(Cn2cc(CN3CC(N4CCSCC4)CS3(=O)=O)nn2)cc1 (stereo not given) was read as FMDV inh -13.8% and HCMV antiviral -100.5*.

Screening results deposited in PubChem by National Center for Advancing Translational Sciences (NCATS).
